Measured potencies and affinities stand elsewhere. Records with an inconclusive call do not appear. Calls of active or inactive are those of the source. How the calls were made is not given here.
experiment: general cell-killing toxicity readout – plate reader, dry powder samples, cytotoxicity control for PAX8 inhibitor project, dose response (AID 743021); details: cell line, non-specific cytotoxicity counter-screen; series mostly up to 35 µM

| SMILES | outcome |
| --- | --- |
| COc1ccc(C(=O)CCS(=O)(=O)c2ccc(C)cc2)cc1OC | inactive |
| COc1ccc([N+](=O)[O-])c(S(=O)(=O)c2ccccc2)n1 | inactive |
| CCCCn1c(=O)[nH]c(=O)c2c1nc(Cn1ncc(Cl)c(Cl)c1=O)n2CCC | inactive |
| C=C1C(=O)[C@]23C[C@H]1CC[C@H]2[C@]1(C)[C@@H](OC(C)=O)CC[C@@](C)(C(=O)O)[C@H]1C[C@@H]3O | inactive |
| COc1ccc(OC)c2sc(N(CCCN(C)C)C(=O)CCS(=O)(=O)c3ccccc3)nc12 | inactive |
| CNC(=O)c1cc(Oc2ccc(NC(=O)Nc3ccc(Cl)c(C(F)(F)F)c3)cc2)ccn1 | inactive |
| CCCCCc1c(-c2ccccc2OC)ncn1CCc1ccccc1OC | inactive |
| CCn1c2ccccc2c2cc(NC(=O)c3cc(OC)cc(OC)c3)ccc21 | inactive |
| Cc1ccc2nc(NNC(=O)c3ccc(S(=O)(=O)N4CCc5ccccc5C4)cc3)sc2c1 | inactive |
| CC(=O)c1sc(NC(=O)CCS(=O)(=O)c2ccc(Cl)cc2)nc1C | inactive |
| O=[N+]([O-])c1cc2c(ccc3occc32)o1 | inactive |
| O=C(Nc1ccccc1)Nc1cc(OCC(F)(F)F)cc(OCC(F)(F)F)c1 | inactive |
| BrC(=C\c1ccccc1)/C=N/n1cnnc1 | inactive |
| Cc1ccc(NC(=O)/C=C/c2ccc([N+](=O)[O-])s2)c(C)c1 | inactive |
| O=C(Nc1ccc(Cl)cc1)/C(=C/c1cccc(O)c1)c1nc2ccccc2s1 | inactive |
| Cn1nnnc1Sc1ncnc2scc(-c3ccc(Br)cc3)c12 | inactive |
| CC(=O)Nc1ccc(NC(=O)c2nc(S(=O)(=O)Cc3ccccc3)ncc2Cl)cc1 | inactive |
| CCCCCCCn1c2c(c(=N)c3c1CCC3)CCCC2 | inactive |
| O=C(Cn1ncc(Cl)c(Cl)c1=O)Nc1ccc2c(c1)OCO2 | inactive |
| COC1C(CO)OC(n2c3c(Cl)cccc3c3c4c(c5c6cccc(Cl)c6[nH]c5c32)C(=O)NC4=O)C(O)C1O (stereo not given) | inactive |

| SMILES | outcome |
| --- | --- |
| C[C@H](NC(=O)c1ccco1)C(=O)Nc1cccc([N+](=O)[O-])c1 | inactive |
| COc1ccc(CC2C(=O)NC(C)C(=O)N(C)C3Cc4ccc(cc4)Oc4cc(ccc4O)CC(C(=O)NC(C)C(=O)NC(C)C(=O)N2C)N(C)C3=O)cc1 (stereo not given) | inactive |
| Cn1nnnc1Sc1ncnc2scc(-c3ccc[nH]3)c12 | inactive |
| CCCCn1c(N)c(N(CCC(C)C)C(=O)COC(=O)c2ccc([N+](=O)[O-])s2)c(=O)[nH]c1=O | inactive |
| C=C1C(=O)[C@@]23[C@H](O)C[C@@H]4C(C)(C)CC[C@H](O)[C@]4(C)[C@@H]2C[C@H](O)[C@@H]1[C@H]3O | inactive |
| O=S(=O)(Nc1cc(Sc2ncn[nH]2)c(O)c2ccccc12)c1ccccc1 | inactive |
| C[n+]1c2n(c3ccccc31)N=C(c1cc(C(C)(C)C)c(O)c(C(C)(C)C)c1)CS2 | inactive |
| COC(=O)[C@]12CCCCC=C1N(Cc1cccc3ccccc13)C(=O)[C@H](CC(=O)N1CCN(C(=O)c3ccco3)CC1)C2 | inactive |
| COC(=O)[C@@]12C[C@@H](CC(=O)N3CCN(C(=O)c4ccco4)CC3)C(=O)N(Cc3ccccc3)C1=CCC(C)(C)C2 | inactive |
| C=C1C(=O)O[C@@H]2[C@H]1[C@@H](OC(=O)/C(C)=C/C)C/C(C)=C\C(=O)/C=C(\C)[C@@H]2O | inactive |
| CCOc1ccc(C(=O)C(CN2CCOCC2)c2ccccc2)cc1 (stereo not given) | inactive |
| O=C(c1ccco1)N1N=C(c2ccc(Br)cc2)CC1(O)C(F)(F)F (stereo not given) | inactive |
| Cc1cc(C)c(C(=O)/C=C/c2cccc3ccccc23)c(=O)[nH]1 | inactive |
| Cc1cccc(CS(=O)(=O)c2ncc(Cl)c(C(=O)Nc3ccc(F)cc3)n2)c1 | inactive |
| COc1cccc2c1C(=O)c1c(O)c3c(c(O)c1C2=O)CC(O)(C(C)=NNC(=O)c1ccc(Cl)c(Cl)c1)CC3OC1CC(N)C(O)C(C)O1 (stereo not given) | inactive |
| CC[C@]1(O)C[C@@H]2CN(CCc3c([nH]c4ccccc34)[C@@](C(=O)OC)(c3cc4c(cc3OC)N(C)[C@H]3[C@@](O)(C(=O)OC)[C@H](OC(C)=O)[C@]5(CC)C=CCN6CC[C@]43[C@@H]65)C2)C1 | inactive |
| CN(N=Nc1nc[nH]c1C(N)=O)C1CCCCC1 | inactive |
| COc1cc(C2C3=C(COC3=O)OC(C)(C)Oc3cc4c(cc32)OCO4)cc(OC)c1OC (stereo not given) | inactive |
| CCCOc1ccc2[nH]c(C(=O)N/N=C/c3cc(OC)c(OC)c(OC)c3)cc2c1 | inactive |
| Cc1ccc(S(=O)(=O)NCc2ccc(C(=O)N3CCN(c4ccc([N+](=O)[O-])cc4)CC3)cc2)cc1 | inactive |

From PubChem BioAssay
